This passage reports growth results from PubChem BioAssay (NCI).

Test systems include DU-145 prostate; K-562 leukemia; MALME-3M melanoma; MDA-MB-231 breast; RXF 393 renal; SF-268 CNS; SF-295 CNS; SF-539 CNS; UACC-257 melanoma; M14 melanoma.
Holding throughout (test): NCI-60 one-dose screen, 48 h (100 = growth as untreated, 0 = no growth, -100 = all killed)
What all share (settings): 10 µM unless noted

SMILES strings stand for the structures. Several values for one entry are separate records, joined by “and”; a condition that tells them apart may be missing. Equal values may be shown once. Compounds without any hit were thinned out: in the full panel of roughly 83,000, 20% have a hit.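 Cells were grown in 96-well plates and exposed to the test compound at a single concentration for 48 hours; results are reported as percent growth, with values below 10 considered active.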 Values without a mark were called inactive. Activity calls are given as the source filed them.

Turning to `OCCCc1ccccc1`, the growth with DU-145 prostate is 118%; in the assay with K-562 leukemia it was 121%; in the assay on MALME-3M melanoma, 75.8%; in the assay with MDA-MB-231 breast, 97.8%; in the assay with RXF 393 renal it was 105%; in the assay on SF-268 CNS it was 108%. Also, the growth in the assay with SF-295 CNS was 107%; with SF-539 CNS, 112%; in the assay with UACC-257 melanoma, 102%; with M14 melanoma, 100%.

Turning to `COc1cc(Cl)ccc1C`, the growth in the assay on DU-145 prostate is 5.38% (active); in the assay on K-562 leukemia, 83.3%; in the assay on MALME-3M melanoma it was 93.7%; in the assay with MDA-MB-231 breast, 85.9%; with RXF 393 renal, 91.2%; with SF-268 CNS it was 83.9%. In addition, the growth is 79.2% in the assay with SF-295 CNS, 104% in the assay with SF-539 CNS, 85% with UACC-257 melanoma and 95.8% in the assay with M14 melanoma.

Regarding `O=C(c1ccccc1)C1(Br)CCCCC1`, the growth with DU-145 prostate is 105%; with K-562 leukemia, 98%; in the assay with MALME-3M melanoma, 95.1%; in the assay with MDA-MB-231 breast, 94.3%; with RXF 393 renal, 113%; in the assay with SF-268 CNS it was 92%. In addition, the growth was 93.4% with SF-295 CNS, 93.5% with SF-539 CNS, 98.7% in the assay on UACC-257 melanoma and 98.6% in the assay with M14 melanoma.

Take `CCOC(=O)CN1CCC(C(=O)OCC)CC1`: the growth was 118% in the assay with DU-145 prostate; 118% with K-562 leukemia; 111% in the assay with MALME-3M melanoma; 103% in the assay with MDA-MB-231 breast; 127% in the assay with RXF 393 renal; 113% with SF-268 CNS. Besides, the growth is 119% with SF-295 CNS, 117% with SF-539 CNS, 110% with UACC-257 melanoma and 105% with M14 melanoma.

Consider `Cc1ccc(NC(=S)N/C=C(\c2ccccc2)S(=O)Cc2ccccc2)c(C)c1` (stereo not given), for which the growth in the assay on DU-145 prostate was 109%; with K-562 leukemia it was 98.2%; in the assay on MALME-3M melanoma it was 106%; in the assay with MDA-MB-231 breast it was 104%; with RXF 393 renal, 106%; in the assay on SF-268 CNS it was 101%. In addition, the growth was 98.9% with SF-295 CNS, 103% in the assay with SF-539 CNS, 98.9% with UACC-257 melanoma and 97.3% in the assay with M14 melanoma.

Consider `CNc1ccc(Cl)cc1S(=O)(=O)c1ccccc1[N+](=O)[O-]`, for which the growth with DU-145 prostate is 105%; in the assay with K-562 leukemia, 55.7% and 73.3%; in the assay with MALME-3M melanoma it was 78.2% and 91.1%; in the assay on MDA-MB-231 breast, 77.7% and 97%; in the assay with RXF 393 renal, 25.1% and 126%; with SF-268 CNS it was 106% and 90.6%. The growth in the assay on SF-295 CNS is 108% and 104%; in the assay with SF-539 CNS, 86.4% and 98.3%; in the assay on UACC-257 melanoma it was 75.7% and 89.8%; in the assay with M14 melanoma it was 115% and 83.4%.

`COc1cc2c(cc1O)C(=O)CCCC2`: the growth with DU-145 prostate is 117%; in the assay with K-562 leukemia, 124%; with MALME-3M melanoma, 108%; in the assay with MDA-MB-231 breast it was 108%; in the assay on RXF 393 renal, 105%; in the assay on SF-268 CNS it was 90.3%. Besides, the growth was 83.8% in the assay with SF-295 CNS, 99.6% with SF-539 CNS, 121% with UACC-257 melanoma and 97.2% in the assay on M14 melanoma.

`CC(=O)/C(N=Nc1ccc(S(=O)(=O)c2ccc(N=N/C(C(C)=O)=C(/C)O)cc2)cc1)=C(\C)O`: the growth was 104% in the assay on DU-145 prostate; 111% with K-562 leukemia; 106% with MALME-3M melanoma; 113% in the assay on MDA-MB-231 breast; 165% in the assay with RXF 393 renal; 101% in the assay with SF-268 CNS. Also, the growth with SF-295 CNS was 118%; in the assay on SF-539 CNS, 112%; in the assay with UACC-257 melanoma, 109%; in the assay with M14 melanoma it was 105%.

With `CC(C)(C)OC(=O)c1ccc(NCc2cc(O)ccc2O)cc1`, the growth in the assay on DU-145 prostate is 57%; in the assay with K-562 leukemia, 3.17% (active); with MALME-3M melanoma it was -40.2% (active); in the assay with MDA-MB-231 breast, -38.2% (active); in the assay on RXF 393 renal it was -68.3% (active); in the assay with SF-268 CNS it was 16.5%. In addition, the growth is 78.4% in the assay on SF-295 CNS, -70.1% (active) with SF-539 CNS, -6.29% (active) in the assay on UACC-257 melanoma and 44.5% with M14 melanoma.

For `COc1ccc(CCl)c(C)c1OC`, the growth in the assay on DU-145 prostate was 104%; with K-562 leukemia, 6.6% (active); in the assay with MALME-3M melanoma, 84.9%; in the assay on MDA-MB-231 breast it was 98.5%; in the assay with RXF 393 renal, 112%; in the assay on SF-268 CNS, 97.1%. For the same compound, the growth is 95.3% in the assay with SF-295 CNS, 99.4% with SF-539 CNS, 96% in the assay on UACC-257 melanoma and 110% with M14 melanoma.

For `COc1ccc2oc3c(ccc[n+]3C)c(=O)c2c1`, the growth with DU-145 prostate was 113%; in the assay with K-562 leukemia, 99%; in the assay on MALME-3M melanoma it was 102%; in the assay with MDA-MB-231 breast, 110%; in the assay with RXF 393 renal it was 108%; with SF-268 CNS it was 101%. The growth was 99.5% in the assay on SF-295 CNS, 98.2% with SF-539 CNS, 87.3% in the assay on UACC-257 melanoma and 102% in the assay with M14 melanoma.
